Sampled rows, rich in hits. Any-hit rate of the full collection: about 15%.
SARS PLP yeast = qHTS of Yeast-based Assay for SARS-CoV PLP. S. cerevisiae expressing SARS-CoV PLpro, growth rescue. Potency, µM (titrated, usually from 32.9 µM), inactives show at the top dose activity, positive = growth rescue, usual class: activators. hit rate 0.19% among 330,000; calls by dose curve; note: potency is the fitted concentration of half-maximal effect; 0% is about no effect; nearly all actives have a fitted effect of over 55% in size
HCMV inh = qHTS Assay for inhibitors of the human cytomegalovirus (HCMV) | AID 1259415, 2018 | activity change, negative = inhibition, % at 57.5 µM | hit rate 4.5% among 410,000 | HFF cells, HCMV-luciferase reporter, 72 h; active compounds read low; in the data active = activity change below about -60%; inconclusive = no clear call, values can overlap the other calls; inactive = above about -39%; note: % is set by controls: 0 for no effect and ±100 for the full control effect
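Two-dose cell screen: HFF monolayers treated with compounds and infected with luciferase-expressing HCMV at 1 PFU/cell, 72 h at 37C, then lysed for luciferase measurement.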
Sm TGR block = qHTS Assay for the Inhibitors of Schistosoma Mansoni Peroxiredoxins; purified TGR, DTNB reduction, TNB absorbance 405 nm; Potency, µM (doses to about 114 µM), without a hit: top-dose activity change, negative = inhibition, most hits filed as inhibitors; hit rate 3% among 360,000; note: potency is the fitted concentration of half-maximal effect; % is set by controls: 0 for no effect and ±100 for the full control effect; nearly all actives have a fitted effect of over 60% in size
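TGR 20 nM + NADPH 100 uM (dispensed conc.), cpd preinc 15 min RT; start with NADPH (500 uM addition) then DTNB (15 mM addition). Kinetic TNB absorbance, 405 nm filter. Four-parameter Hill fit across titration.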
Pf growth 48h = Primary qHTS for delayed death inhibitors of the malarial parasite plastid, 48 hour incubation; P. falciparum luciferase growth in erythrocytes, 48 h; Potency, µM (titrated, usually from 28.7 µM), inactives show at the highest dose activity change, negative = inhibition, actives largely listed as inhibitors; hit rate 5.9% among 310,000; AID 504832, 2011; note: potency is the fitted concentration of half-maximal effect; % is set by controls: 0 for no effect and ±100 for the full control effect
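Read-out is firefly luciferase luminescence from an integrated reporter in P. falciparum, so falling signal marks reduced parasite growth. Infected erythrocytes were at 2% hematocrit and 0.1% parasitemia (final) in Albumax-supplemented RPMI 1640.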
HCV inh = qHTS Assay for Inhibitors of Hepatitis C Virus (HCV); Huh7.5.1 HCVcc-Cre infection, luciferase reporter, 44 h; Potency, µM (doses to about 41.8 µM), for the others: at the top dose activity change, negative = inhibition, usual class: inhibitors; hit rate 3.4% among 340,000; AID 651820, 2012; note: potency is the fitted concentration of half-maximal effect; % is set by controls: 0 for no effect and ±100 for the full control effect
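A cell-based infection assay in which seeded cells (1,000 per well) receive test compound after 4 h, are inoculated with HCVcc-Cre at approximately 0.5 moi, and are incubated 44 h before luminescence detection.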
Pf growth 96h = Primary qHTS for delayed death inhibitors of the malarial parasite plastid, 96 hour incubation | hit rate 6.9% among 320,000 | P. falciparum luciferase reporter growth, 96 h | Potency, µM (series often up to 28.7 µM), inactives show top-dose activity change, negative = inhibition, actives largely listed as inhibitors; note: potency is the fitted concentration of half-maximal effect; % is set by controls: 0 for no effect and ±100 for the full control effect
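Luminescence readout: decreased luciferase signal marks inhibited growth of reporter-expressing P. falciparum in infected red cells (2% hematocrit, 0.05% parasitemia final), exposed to compound two generations (96 h, 37 C, 5% CO2).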
* hit, by the source's call; [ ] = remark or other dose. Unless noted, calls come from the whole dose curve; as a rule, active = well fitted curve in the direction sought with a large enough effect; inconclusive = small, poorly fitted or top-dose-only effect, or another doubt; inactive = no such curve, though single readings can be large; an effect the other way counts as inactive or inconclusive.

Results for S=C(NCc1ccc(Cl)cc1Cl)NC1CCCCC1 ?
SARS PLP yeast: -92.3%; HCMV inh: -77.6*; Sm TGR block: -5.4%; Pf growth 48h: inconclusive; HCV inh: inconclusive; Pf growth 96h: inconclusive

What do the screens show for `O=C(c1ccccc1)N1CC2ON=C(c3c(F)cccc3Cl)C2C1` (stereo unspecified)?
HCMV inh: -3.6

How did COc1cc(/C=C(/C#N)c2ccc(F)cc2)ccc1Oc1ccc([N+](=O)[O-])cn1 do in these assays?
SARS PLP yeast: 18.4%; HCMV inh: -61.1*; Sm TGR block: -15.1%; Pf growth 48h: 4.65µM*; HCV inh: 2.51µM*; Pf growth 96h: -16.8%

What do the screens show for `CCOc1ccc(C(C)NC(=S)NC2CCCCC2)cc1OCC` (stereo unspecified)?
SARS PLP yeast: 21.4%; HCMV inh: -19.7; Sm TGR block: 3.3%; Pf growth 48h: 0.0828µM*; HCV inh: inconclusive; Pf growth 96h: inconclusive

How did O=C(c1ccco1)N1CCN(C(=O)c2sccc2-c2ccccc2)CC1 do in these assays?
SARS PLP yeast: -12.1%; HCMV inh: -24.7; Sm TGR block: 39.8µM*; Pf growth 48h: inconclusive; HCV inh: -15.6%; Pf growth 96h: inconclusive

How did COC(=O)C1=C(c2ccc3ccccc3c2)C[C@@H]2CC[C@H]1N2C(=O)N1CCC(O)CC1 do in these assays?
SARS PLP yeast: -9.3%; Sm TGR block: -14.2%; Pf growth 48h: inconclusive; HCV inh: 1.5%; Pf growth 96h: -11.7%

Results for COc1cc(OC)cc(C2=Cc3ccccc3C(CC(=O)c3ccco3)N2c2ccc(-c3cncnc3)cc2)c1 (stereo unspecified) ?
HCMV inh: -8.2

How did Cc1ccc(-c2ccc([C@H]3[C@H]4C=CC[C@@H](C)[C@@H]4C(=O)N3Cc3ccccc3)c(F)c2)cc1 do in these assays?
SARS PLP yeast: -6.4%; HCMV inh: -11.1; Sm TGR block: -33.1%; Pf growth 48h: 11.7µM*; HCV inh: 55.9%[8.37 µM]; Pf growth 96h: 10.4µM*

What do the screens show for `C#CCOCCOCCOCCNc1nc(N2CCN(C(=O)Cn3cc(CC(C)O)nn3)CC2)nc(N2CCN(C(=O)[C@H]([C@@H](C)O)n3cc(CCCCN)nn3)CC2)n1` (stereo partly specified)?
HCMV inh: -12.3; HCV inh: 6.6%

What do the screens show for `COc1cccc(NC(=S)Nc2ccc(F)cc2)c1`?
SARS PLP yeast: 1.4%; HCMV inh: 16.2; Sm TGR block: inconclusive; Pf growth 48h: 25.2%; HCV inh: -11.4%; Pf growth 96h: -2.9%

Results for CCn1cc(C(=O)O)c(=O)c2cc(F)c(N3CCN(C(=S)NC(=O)c4ccccc4Br)CC3)cc21 ?
SARS PLP yeast: 2.9%; HCMV inh: inconclusive; Sm TGR block: 0.2%; Pf growth 48h: inconclusive; HCV inh: 19.0%; Pf growth 96h: 5.22µM*

How did NS(=O)(=O)c1ccc(CCNC(=S)NC2CCCCC2)cc1 do in these assays?
SARS PLP yeast: -0.4%; HCMV inh: -35.5; Sm TGR block: 9.1%; Pf growth 48h: 0.4%; HCV inh: -10.9%; Pf growth 96h: 25.1%

What do the screens show for `NC(=O)Oc1ccc(Cc2ccccc2)cc1`?
Pf growth 48h: -2.5%; Pf growth 96h: -17.7%

Results for COc1ccc(-c2nc(CS(=O)CC(=O)NC3CCCCC3C)c(C)o2)cc1OC (stereo unspecified) ?
SARS PLP yeast: -5.0%; HCMV inh: -38.0; Sm TGR block: 28.2µM*; Pf growth 48h: -16.3%; HCV inh: -10.5%; Pf growth 96h: inconclusive

Results for COc1ccc(N(CC(=O)Nc2ccccc2C(=O)NCCc2ccccc2)S(C)(=O)=O)cc1OC ?
SARS PLP yeast: 0.6%; HCMV inh: 44.2; Sm TGR block: -16.9%; Pf growth 48h: inconclusive; HCV inh: 11.4%

How did O=C(Nc1nccs1)C(=O)c1c[nH]c2ccccc12 do in these assays?
SARS PLP yeast: -15.9%; HCMV inh: 332.7; Sm TGR block: -3.9%; Pf growth 48h: -25.7%; HCV inh: 1.2%

What do the screens show for `Cc1noc(C)c1COc1ccc(C(=O)N2CCCC(C(F)(F)F)C2)cc1` (stereo unspecified)?
SARS PLP yeast: -5.0%; HCMV inh: -16.4; Sm TGR block: inconclusive; Pf growth 48h: -9.8%; HCV inh: -19.1%; Pf growth 96h: 11.0%

Results for CCOc1cc(C2C3=C(CCCC3=O)N(C)C3=C2C(=O)CCC3)cc(Cl)c1O ?
SARS PLP yeast: -19.3%; HCMV inh: -11.2; Sm TGR block: 35.5µM*; Pf growth 48h: inconclusive; HCV inh: 5.2%; Pf growth 96h: 12.8%

How did C=CCCC(=O)N1C[C@H]2CON(C)[C@H]2C[C@H]1c1ccc(Br)cc1 do in these assays?
HCMV inh: -100.5*

Results for C#CC(=O)CC1(CN(Cc2ccccc2)C(=O)OC(C)(C)C)CCCCC1 ?
HCMV inh: -7.5; HCV inh: -22.2%

Results for COc1ccc(S(=O)(=O)N2CCCCC2)cc1C(=O)N1CCCCCC1 ?
HCMV inh: 48.5; HCV inh: -7.9%

What do the screens show for `O=C(CC1CC2CCC1C2)NC1CCCCCCC1` (stereo unspecified)?
SARS PLP yeast: 0.7%; HCMV inh: 130.2; Sm TGR block: -9.7%; HCV inh: 13.6%; Pf growth 96h: 22.9%

Results for COc1ccc(/C=N\NC(=O)COc2ccc(Cl)cc2Cl)c(C(=O)O)c1OC ?
SARS PLP yeast: 12.3%; HCMV inh: -29.2; Sm TGR block: 0.2%; Pf growth 48h: 6.0%; HCV inh: 4.5%; Pf growth 96h: inconclusive

What do the screens show for `Cc1cc(N(C)Cc2ccccc2)nc2cc(O)ccc12`?
SARS PLP yeast: 1.2%; HCMV inh: -36.5; Sm TGR block: 2.6%; Pf growth 48h: 1.65µM*; HCV inh: -25.3%; Pf growth 96h: 3.1%

Results for COc1cccc(-c2cc(CC3(O)CCN(CCCc4ccccc4)CC3)on2)c1 ?
SARS PLP yeast: 7.1%; Sm TGR block: -0.2%; Pf growth 48h: 11.7µM*; HCV inh: 4.0%; Pf growth 96h: inconclusive

How did COc1ccc(N(CC(=O)NCc2ccccc2Cl)S(=O)(=O)c2c(C)noc2C)cc1 do in these assays?
SARS PLP yeast: -3.1%; HCMV inh: -33.7; Sm TGR block: 0.2%; Pf growth 48h: inconclusive; HCV inh: inconclusive; Pf growth 96h: inconclusive
